Rows were chosen to be rich in hits. Some 2.2% of all compounds tested hit in one or more screens of this group.
Hsp70 activator = Hsp70 transcriptional activators, primary screen, cell-based, HeLa, Hsp70 promoter luciferase, luminescence, 10 µM | HeLa Hsp70 promoter luciferase reporter; scaled: vehicle 0, proteasome-inhibitor control 100% | activation, % at 10 µM | 0.04% of 200,000 active;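 active = activation above the mean across all tested compounds plus 3 SD, cutoff set per campaign, cut at about 5.5% in these data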;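 also: 100% = MG132 at 30 µM as the positive control and 0% = DMSO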
GalR3 antag = GalR3 antagonists in HEK293 cells, primary screen, cell-based, fluorescence readout. Galanin receptor type 3 (Homo sapiens), O60755. HEK293 GalR3-CNG cAMP membrane potential fluorescence; galR3 body fused to GalR1 C-terminus. inhibition, % at 3 µM. 0.44% of 360,000 active;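 active = inhibition above the screen-wide average plus 3 SD, cut at about 13% in these data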;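 also: forskolin and galanin both at EC90 stimulate the cells; cAMP rise reported by CNG channel membrane potential dye signal; 0% = forskolin plus galanin with DMSO and 100% = forskolin alone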
Target sequence (O60755 1-299 limits assumed): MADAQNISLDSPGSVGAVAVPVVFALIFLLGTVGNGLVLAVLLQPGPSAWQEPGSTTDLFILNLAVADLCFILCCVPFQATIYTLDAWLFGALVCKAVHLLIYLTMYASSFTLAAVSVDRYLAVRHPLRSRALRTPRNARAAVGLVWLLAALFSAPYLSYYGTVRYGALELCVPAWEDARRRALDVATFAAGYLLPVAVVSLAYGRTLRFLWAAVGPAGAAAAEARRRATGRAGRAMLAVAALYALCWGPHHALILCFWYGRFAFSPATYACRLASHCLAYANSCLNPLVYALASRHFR
SMARCA2 activ = SMARCA2 (BRM) function activators, primary screen, cell-based, luminescence, high throughput; MG213 cells, MMTV-luciferase reporter, dexamethasone, overnight; 1% of 370,000 active; activation, % at 9.1 µM; AID 652017, 2013; in the data active = activation above about 7.8%;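 also: 0% = vehicle wells and 100% = reference activator wells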
GAA850 FXN act = FXN promoter activators, primary screen, cell-based, luciferase luminescence, HEK293 lucGAA850; HEK293 lucGAA850 FXN promoter luciferase reporter, 24 h; percent of 10 µM SAHA response; activation, % at 6 µM; 0.56% of 360,000 active; AID 540364, 2011;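 active = activation above the average of all compounds screened plus 3 SD, cutoff fixed separately per campaign, cut at about 7.5% in these data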;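 also: 0% = DMSO wells and 100% = 10 µM SAHA wells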
HIF act = HIF pathway transcriptional activators, primary screen, cell-based, U2OS HRE-luciferase, luminescence; U2OS HRE-luciferase reporter; normalized: DMSO 0%, desferrioxamine 100%; 0.32% of 300,000 active; activation, % at 7.5 µM (by protocol); AID 1910, 2009;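 active = mean activation of at least 10% of the iron chelator positive control signal, with at least half of replicates also reaching 10%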
SMARCA2 conf = SMARCA2 (BRM) function activators, confirmation, cell-based, luminescence, triplicate; shares compounds with SMARCA2 activ; MG213 cells, MMTV-luciferase with dexamethasone, overnight; MG213 cells expressing E1A, Rb sequestered; DMSO wells 0%, reference activator 100%; activation, % at 9.1 µM; 30% of 3,500 active;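 active = activation above its plate's cutoff, the mean activation of tested wells plus 3 SD, cut at about 7.9% in these data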
GAL4-VP16 Luc = GAL4-VP16 luciferase reporter activation, counter-screen for SMARCA2 (BRM) activator project, cell-based, pG5luc, luminescence, high throughput; shares compounds with SMARCA2 activ; HEK293 GAL4-VP16 pG5luc reporter; scaled: DMSO wells 0%, SAHA wells 100%; activation, % at 9.1 µM; 41% of 3,500 active; AID 686939, 2013;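 active = activation above the solvent-only control well mean plus 3 SD, averaged across control plates, cut at about 5.2% in these data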
* marks the source's active call; other numbers are inactive results.

For CCCC(=O)N1CCC[C@]2(CC[C@@H](CCC(C)=O)O2)C1 the results were SMARCA2 activ -4.
`COc1cccc(C(=O)Nc2ccc3c(c2)C(=O)c2ccccc2C3=O)c1` gave Hsp70 activator 0, GalR3 antag -2, SMARCA2 activ 12*, GAA850 FXN act 6, HIF act 1, SMARCA2 conf 3 and GAL4-VP16 Luc 12*.
For O=C(Nc1nnc(C2CC2)s1)C1COc2ccccc2O1 (stereo not given) the results were Hsp70 activator 0, GalR3 antag -1, SMARCA2 activ 12*, GAA850 FXN act 3, HIF act -2, SMARCA2 conf 7 and GAL4-VP16 Luc 14*.
Screening COC(=O)c1sc(NC(=O)COc2ccc(OC)cc2)nc1C returned Hsp70 activator 0, GalR3 antag -5, SMARCA2 activ 1, GAA850 FXN act 1 and HIF act 0.
For COC(=O)C1CCC(CNC(=O)C(Cc2ccc3c(c2)OCO3)NC(C)=O)CC1 (stereo not given) the results were SMARCA2 activ -4.
For C=CCN(C)CC#Cc1ccc(C)cc1 the results were SMARCA2 activ -1.
Screening CCN(CC)C(=O)CCc1nnc(Cc2cccc(C(F)(F)F)c2)o1 returned Hsp70 activator 1, GalR3 antag 3, SMARCA2 activ 16*, GAA850 FXN act 5, HIF act 3, SMARCA2 conf 3 and GAL4-VP16 Luc 9.2*.
For COC(=O)C1CCc2c(ccc3c2CCCC3)C1=O (stereo not given) the results were GalR3 antag -6, SMARCA2 activ 11*, GAA850 FXN act 4, SMARCA2 conf 6 and GAL4-VP16 Luc 8.5*.
For CCCCCN1CCCCC(NC(=O)c2ccccc2OC)C1=O (stereo not given) the results were SMARCA2 activ 1.
For Cc1ccccc1S(=O)Cc1ccc(C(=O)NCCCN2CCCCC2)o1 (stereo not given) the results were GalR3 antag -8, SMARCA2 activ 12*, GAA850 FXN act 0, HIF act -1, SMARCA2 conf -6 and GAL4-VP16 Luc 0.
For COc1ccc(-c2cc(=O)c3cc(OC)ccc3o2)cc1 the results were Hsp70 activator 0, GalR3 antag -2, SMARCA2 activ 9.8*, GAA850 FXN act 2, HIF act 3, SMARCA2 conf 6 and GAL4-VP16 Luc 7.0*.
`COC(=O)c1sc(NC(=O)COc2cccc3ccccc23)nc1C` gave Hsp70 activator 0, GalR3 antag 2, SMARCA2 activ 10*, GAA850 FXN act -2, HIF act -1, SMARCA2 conf 4 and GAL4-VP16 Luc 2.
`CCNC(=O)CSc1nnc(-c2cccc(S(=O)(=O)N(CC)CC)c2)n1CCc1ccccc1` gave Hsp70 activator 0, GalR3 antag -7, SMARCA2 activ 8.9*, GAA850 FXN act -1, HIF act 0, SMARCA2 conf -4 and GAL4-VP16 Luc 0.
Screening COc1cc([N+](=O)[O-])c2nccnc2c1 returned Hsp70 activator 0, GalR3 antag -3, SMARCA2 activ -2, GAA850 FXN act 1 and HIF act 0.
COc1cc(C=Nn2c(-c3ccc(F)cc3)n[nH]c2=S)ccc1OCc1ccccc1 was read as SMARCA2 activ -2.
For CCCCOC(=O)Nc1nnc(C(C)C)s1 the results were Hsp70 activator 0, GalR3 antag 0, SMARCA2 activ 8.0*, GAA850 FXN act 3, HIF act 2, SMARCA2 conf 8.6* and GAL4-VP16 Luc 10.0*.
CCCc1cnc(N2CCN(C(=S)NC)CC2)nc1 was read as GalR3 antag 5, SMARCA2 activ 8.4*, GAA850 FXN act 4, HIF act 1, SMARCA2 conf 7 and GAL4-VP16 Luc 7.7*.
`Cn1cccc1C(=O)OCc1ccc(C(C)(C)C)cc1` gave GalR3 antag -7, SMARCA2 activ 11*, GAA850 FXN act 3, HIF act 6, SMARCA2 conf 7 and GAL4-VP16 Luc 6.4*.
Cc1cc(C)cc(NS(=O)(=O)c2c(C(=O)N3CCOCC3)c(C)n(C)c2C)c1 was read as GalR3 antag -1, SMARCA2 activ 10*, GAA850 FXN act 0, HIF act 1, SMARCA2 conf 0 and GAL4-VP16 Luc 0.
COc1ccc(N2CCN(CC(=O)Nc3ncc(C)s3)CC2)cc1 was read as GalR3 antag -3, SMARCA2 activ 0, GAA850 FXN act 2 and HIF act -1.
Screening CC1=C(c2ccc(C)cc2)S(=O)(=O)N(CC(=O)O)C1=O returned Hsp70 activator 0, GalR3 antag -4, SMARCA2 activ -3, GAA850 FXN act 2 and HIF act 0.
For c1ccc(CNn2nnc3ccccc32)cc1 the results were GalR3 antag 0, SMARCA2 activ 12*, SMARCA2 conf 10.0* and GAL4-VP16 Luc 11*.
Screening COc1cccc(C(=O)Nc2ccc(C)cc2)c1 returned Hsp70 activator 0, GalR3 antag -7, SMARCA2 activ 11*, GAA850 FXN act 2, HIF act 2, SMARCA2 conf 5 and GAL4-VP16 Luc 6.6*.
For OCC1COC(c2ccccc2)=N1 (stereo not given) the results were GalR3 antag -2 and SMARCA2 activ 2.
COc1cccc2oc3ccc(C#Cc4ccccn4)cc3c(=O)c12 was read as GalR3 antag -3, SMARCA2 activ 10*, GAA850 FXN act 5, HIF act 3, SMARCA2 conf 3 and GAL4-VP16 Luc 10*.
`C=CCN1[C@H](C#N)[C@@H](c2ccc(C#Cc3cccc(OC)c3)cc2)[C@H]1CO` gave SMARCA2 activ 0.
C[C@H]1O[C@@H](n2c3ccc(Cl)cc3c3ccc4c5cc(Cl)ccc5[nH]c4c32)[C@H](O)[C@H](O)[C@H]1O was read as SMARCA2 activ -4.
CC(=O)c1cc(-c2ccccc2)c(=O)n2c1CCC2 was read as SMARCA2 activ 0.

Assay outcomes as filed in PubChem BioAssay.
